Test results taken from PubChem BioAssay (Tox21).
Results filed as inconclusive are left out. The source made the active and inactive calls. Calls come from the whole dose curve; as a rule, active = well fitted curve in the direction sought with a large enough effect in the repeat runs; inconclusive = weak or mixed curves; inactive = no such curve, though single readings can be large; an effect the other way counts as inactive or inconclusive.

Columns and labels:
[1] = qHTS RealTime-Glo MT Cell Viability Assay in HepG2 cells - 40 hour (AID 1224870); note: nearly all actives have a fitted effect of over 50% in size
In short: (§1)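 HepG2 cells (600/well) mixed with RealTime-Glo MT reagent, settled 5 h at 37 C/5% CO2 before compound addition. Nonlytic NanoLuc luminescence from viable-cell prosubstrate reduction read repeatedly during 40 h treatment at 37 C.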

[2] = A CellTox Green Cytotoxicity Assay to monitor cytotoxicity in HEK293 cells - 40 hour (AID 1224871); note: nearly all actives have a fitted effect of over 45% in size
In short: (§2)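 Read-out: fluorescence of a cell-impermeant cyanine dye staining DNA of dead cells, proportional to cytotoxicity. HEK293, 600 cells/well with reagent, compound (23 nL DMSO) added after 5 h; reads at 0, 8, 16, 24, 32, 40 h.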

[3] = qHTS RealTime-Glo MT Cell Viability Assay in HEK293 cells - 16 hour (AID 1224872); note: top concentration of the series differs between compounds; nearly all actives have a fitted effect of over 50% in size
In short: (§3)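 Viability tracked continuously by luminescence as live cells reduce a prosubstrate for NanoLuc; HEK293 cells preincubated 5 h, compound-treated at 37 C, and read at 0, 8, 16, 24, 32 and 40 h.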

[4] = qHTS RealTime-Glo MT Cell Viability Assay in HEK293 cells - 40 hour (AID 1224874); details: RealTime-Glo luminescence; max response: hits give low values; note: nearly all actives have a fitted effect of over 50% in size
In short: (§4)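 Luminescence readout at each listed time point; HEK293, 600 cells/well, RealTime-Glo MT reagent added with cells; compounds pinned (23 nL in DMSO) after 5 h at 37 C; continuous culture at 37 C.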

[5] = A CellTox Green Cytotoxicity Assay to monitor cytotoxicity in HEK293 cells - 24 hour (AID 1224875); note: series mostly up to about 77 µM; nearly all actives have a fitted effect of over 45% in size
In short: as §2

[6] = A CellTox Green Cytotoxicity Assay to monitor cytotoxicity in HepG2 cells - 16 hour (AID 1224876); note: nearly all actives have a fitted effect of over 45% in size
In short: (§5)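 HepG2, 600 cells/well premixed w/ CellTox Green; 5 h settle, 37 C/5% CO2; pintool cpd add (DMSO); 37 C, 40 h; fluorescence read at 0, 8, 16, 24, 32, 40 h.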

[7] = qHTS RealTime-Glo MT Cell Viability Assay in HepG2 cells - 32 hour (AID 1224877); note: nearly all actives have a fitted effect of over 55% in size
In short: (§6)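 Viability was tracked continuously by NanoLuc luminescence from prosubstrate reduced by living HepG2 cells, at successive time points over 40 h of compound exposure. Cells with reagent were preincubated 5 h at 37 °C before compound addition.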

[8] = A CellTox Green Cytotoxicity Assay to monitor cytotoxicity in HepG2 cells - 24 hour (AID 1224878); note: nearly all actives have a fitted effect of over 45% in size
In short: as §5

[9] = A CellTox Green Cytotoxicity Assay to monitor cytotoxicity in HepG2 cells - 40 hour (AID 1224879); note: nearly all actives have a fitted effect of over 40% in size
In short: as §5

[10] = qHTS RealTime-Glo MT Cell Viability Assay in HEK293 cells - 0 hour (AID 1224880)
In short: as §4

[11] = A CellTox Green Cytotoxicity Assay to monitor cytotoxicity in HEK293 cells - 32 hour (AID 1224881); note: nearly all actives have a fitted effect of over 40% in size
In short: as §2

[12] = A CellTox Green Cytotoxicity Assay to monitor cytotoxicity in HepG2 cells - 0 hour (AID 1224882); note: nearly all actives have a fitted effect of over 35% in size
In short: as §5

[13] = A CellTox Green Cytotoxicity Assay to monitor cytotoxicity in HepG2 cells - 32 hour (AID 1224883); note: nearly all actives have a fitted effect of over 50% in size
In short: as §5

[14] = A CellTox Green Cytotoxicity Assay to monitor cytotoxicity in HEK293 cells - 8 hour (AID 1224884); note: nearly all actives have a fitted effect of over 35% in size
In short: as §2

[15] = qHTS RealTime-Glo MT Cell Viability Assay in HepG2 cells - 16 hour (AID 1224885); note: nearly all actives have a fitted effect of over 50% in size
In short: as §6

[16] = qHTS RealTime-Glo MT Cell Viability Assay in HEK293 cells - 24 hour (AID 1224886)
In short: as §3

[17] = qHTS RealTime-Glo MT Cell Viability Assay in HEK293 cells - 8 hour (AID 1224887)
In short: as §4

[18] = A CellTox Green Cytotoxicity Assay to monitor cytotoxicity in HEK293 cells - 16 hour (AID 1224888); note: nearly all actives have a fitted effect of over 35% in size
In short: as §2

[19] = qHTS RealTime-Glo MT Cell Viability Assay in HepG2 cells - 0 hour (AID 1224889); note: nearly all actives have a fitted effect of over 50% in size
In short: as §6

[20] = qHTS RealTime-Glo MT Cell Viability Assay in HepG2 cells - 8 hour (AID 1224873); note: nearly all actives have a fitted effect of over 55% in size
In short: as §1
% is set by controls: 0 for no effect and ±100 for the full control effect.

CC(=O)c1cccnc1
inactive: Potency [1] | Potency [2] | Potency [3] | max response [4] -6.53% | Potency [5] | Potency [6] | Potency [7] | Potency [8] | Potency [9] | Potency [10] | Potency [11] | Potency [12] | Potency [13] | Potency [14] | outcome [15] | Potency [16] | Potency [17] | Potency [18] | Potency [19]

CCCCOc1ccc(N)cc1
inactive: Potency [1] | Potency [2] | Potency [3] | max response [4] 0.387% | Potency [5] | Potency [6] | Potency [7] | Potency [8] | Potency [9] | Potency [10] | Potency [11] | Potency [12] | Potency [13] | Potency [14] | outcome [15] | Potency [16] | Potency [17] | Potency [18] | Potency [19]

CC(C)(C)c1cc(C=O)cc(C(C)(C)C)c1O
inactive: Potency [1] | Potency [2] | Potency [3] | max response [4] -0.177% | Potency [5] | Potency [6] | Potency [7] | Potency [8] | Potency [9] | Potency [10] | Potency [11] | Potency [12] | Potency [13] | Potency [14] | outcome [15] | Potency [16] | Potency [17] | Potency [18] | Potency [19]

C1CCN(CN2CCCCC2)CC1
inactive: Potency [1] | Potency [2] | Potency [3] | max response [4] 7.66% | Potency [5] | Potency [6] | Potency [7] | Potency [8] | Potency [9] | Potency [10] | Potency [11] | Potency [12] | Potency [13] | Potency [14] | outcome [15] | Potency [16] | Potency [17] | Potency [18] | Potency [19]

O=C(O)c1cccnc1Nc1cccc(C(F)(F)F)c1
inactive: Potency [1] | Potency [2] | Potency [3] | outcome [20] | max response [4] -4.24% | Potency [5] | Potency [7] | Potency [8] | Potency [9] | Potency [10] | Potency [12] | Potency [13] | Potency [14] | outcome [15] | Potency [16] | Potency [17] | Potency [18] | Potency [19]

O=C(c1ccco1)N1CCNCC1
inactive: Potency [1] | Potency [2] | Potency [3] | max response [4] 3.57% | Potency [5] | Potency [6] | Potency [7] | Potency [8] | Potency [9] | Potency [10] | Potency [11] | Potency [12] | Potency [13] | Potency [14] | outcome [15] | Potency [16] | Potency [17] | Potency [18] | Potency [19]

Nc1cccc2c(=O)[nH][nH]c(=O)c12
inactive: Potency [1] | Potency [2] | Potency [3] | outcome [20] | Potency [5] | Potency [7] | Potency [8] | Potency [9] | Potency [10] | Potency [11] | Potency [12] | Potency [13] | Potency [14] | outcome [15] | Potency [16] | Potency [17] | Potency [18] | Potency [19]

CC(C)Cc1nccs1
inactive: Potency [1] | Potency [2] | Potency [3] | outcome [20] | max response [4] 3.56% | Potency [5] | Potency [7] | Potency [8] | Potency [9] | Potency [10] | Potency [12] | Potency [13] | Potency [14] | outcome [15] | Potency [16] | Potency [17] | Potency [18] | Potency [19]

CCc1ccc(C(=O)C(C)CN2CCCCC2)cc1 (centres undefined)
inactive: Potency [1] | Potency [2] | Potency [3] | max response [4] 7.68% | Potency [5] | Potency [6] | Potency [7] | Potency [8] | Potency [9] | Potency [10] | Potency [11] | Potency [12] | Potency [13] | Potency [14] | Potency [16] | Potency [17] | Potency [18] | Potency [19]

O=c1[nH][nH]c2ccccc12
inactive: Potency [1] | Potency [2] | Potency [3] | outcome [20] | Potency [5] | Potency [6] | Potency [7] | Potency [8] | Potency [9] | Potency [10] | Potency [11] | Potency [12] | Potency [13] | Potency [14] | outcome [15] | Potency [16] | Potency [17] | Potency [18] | Potency [19]

O=C(O)CNc1ccccc1
inactive: Potency [1] | Potency [2] | Potency [3] | max response [4] 5.54% | Potency [5] | Potency [6] | Potency [7] | Potency [8] | Potency [9] | Potency [10] | Potency [11] | Potency [12] | Potency [13] | Potency [14] | outcome [15] | Potency [16] | Potency [17] | Potency [18] | Potency [19]

COc1ccc(/C=C/S(=O)(=O)NC(=O)c2ccc(C)cc2Cl)cc1
inactive: Potency [1] | Potency [2] | Potency [3] | outcome [20] | max response [4] -7.95% | Potency [5] | Potency [7] | Potency [8] | Potency [9] | Potency [10] | Potency [11] | Potency [12] | Potency [13] | Potency [14] | Potency [16] | Potency [17] | Potency [18] | Potency [19]

O=C(C1CCCCC1)N1CC(=O)N2CCCc3ccccc3C2C1 (centres undefined)
inactive: Potency [1] | Potency [2] | Potency [3] | outcome [20] | max response [4] -23.1% | Potency [5] | Potency [6] | Potency [7] | Potency [10] | Potency [12] | Potency [13] | Potency [14] | outcome [15] | Potency [16] | Potency [17] | Potency [18] | Potency [19]

Cc1cc(C)c(C)c(O)c1
inactive: Potency [1] | Potency [2] | Potency [3] | outcome [20] | max response [4] 0.904% | Potency [5] | Potency [7] | Potency [8] | Potency [9] | Potency [10] | Potency [11] | Potency [12] | Potency [13] | Potency [14] | outcome [15] | Potency [16] | Potency [17] | Potency [18] | Potency [19]
